The values that follow come from ChEMBL document CHEMBL3988442, “University of Dundee, Small-Polar-MMV Screening Library” (2021).

Each structure is given as a SMILES string. About 13,000 (27%) of roughly 48,000 compounds showed an effect of 50% or more. The list shows a part of the results.

The subject of the test is Wolbachia pipientis. Briefly: Anti-Wolbachia Cell-Based Screen. It counts as functional. Further details: scale not given: in the data most compounds retested in dose-response had high values. The conditions noted are these: 5 µM.
Take `CC1CN(C(=O)NCCn2ccnc2)CCO1` (centres undefined): the “Percent Effect” value is listed as -11.62%. For `O=C(COCC(F)(F)C(F)F)N1CCC(c2ncc[nH]2)CC1` the value was -1.399%; for `CC(C)Cc1cc(C(=O)NC(C)(CO)CO)n(C)n1`, 11.8%. For `CCN(C(c1ccc(OC)cc1)c1cccnc1)S(C)(=O)=O` (centres undefined) the value was 3.822%; for `Cn1nc(COCC2CC2)c2c1CN(C(=O)c1ccno1)CC2.O=C(O)C(F)(F)F`, -4.068%.

Turning to `CN1CCC(C(=O)N2CCCN(c3cccnn3)CC2)C1` (centres undefined), the “Percent Effect” value is reported as -4.749%.

In the case of `Cc1cn2c(n1)CCC(NC(=O)Cn1cncn1)C2` (centres undefined), the “Percent Effect” value is reported as 119.2%. As for `CC(NCCCn1cccn1)c1ccc(N2CCCS2(=O)=O)cc1` (centres undefined), the “Percent Effect” value was determined as -2.983%. To `O=C(O)c1ccc2[nH]cc(CN3CCCC3)c2c1` belongs 2.363%. For `O=C(CCCn1cncn1)N1CCCCC1c1nccs1` (centres undefined) the value was -0.08053%; for `CCCC1c2cccn2CCN1C(=O)Cn1cnc2sc(C)cc2c1=O` (centres undefined), 146.6%; for `CC(C)CS(=O)(=O)Nc1ccc([C@H]2OCC(=O)N[C@@H]2CO)cc1`, -5.323%. For `Cc1cc(C(=O)N2CC[C@H]3[C@@H]2CCC(=O)N3c2ccccc2)no1` the value was -22.73%. Consider `CC(=O)c1ccc(C(=O)N2C[C@@H]3CC[C@H](C2)N(CC2CCC2)C3)s1`, for which the “Percent Effect” value is reported as -8.325%. Regarding `Cc1nnc(CN(Cc2ccc(Cl)c(Cl)c2)C(C)C)o1`, the “Percent Effect” value is listed as 6.742%. To `O=C(O)C(F)(F)F.O=C(c1cscn1)N1CCc2c(COCC3CC3)cncc2C1` belongs 89.35%. As for `CCC(=O)NCCCn1c(-c2cccnc2C)cc2cccnc21.Cl`, the “Percent Effect” value came to 116.3%. For `Cc1cc(C)n(CC2CN(CC(=O)NC3(C#N)CCCC3)CCO2)n1` (centres undefined) the value was 97.92%; for `Cc1cc(CNC(=O)C2CCC(=O)N(Cc3ccccc3F)C2)on1` (centres undefined), -7.53%; for `CC(C(=O)NCc1ccc(-n2cncn2)nc1)n1ccnc1` (centres undefined), -4.71%. For the compound `Cn1cc(CN2CCOC[C@H]2c2nc(C(C)(C)C)co2)c2ccccc21`, the “Percent Effect” value is on record as -4.393%. For `O=C(NCC1(O)CCSC1)c1ccoc1` (centres undefined) the value was 12.35%; for `Cc1cc(CNC(=O)C2CCCN2C(=O)OC(C)(C)C)no1` (centres undefined), -19.91%. Turning to `NCC1Cc2cc(-c3cncc(C(=O)N4CCCCC4)n3)cc(F)c2O1` (centres undefined), the “Percent Effect” value amounted to -1.954%. Consider `CCc1nnc2n1CCN(C(=O)c1cc3cc(F)ccc3[nH]1)C2`, for which the “Percent Effect” value amounted to 1.688%. To `Cc1cccc(C)c1C(=O)N1C[C@@H](CN2CCOCC2)[C@@H](CO)C1` belongs -12.05%; to `Cc1ccc(-c2ncc(C(=O)NCCNC(=O)C(C)C)s2)c(C)c1`, -1.458%; to `CC(C)[C@H]1CN(c2cnccn2)C[C@@H]1NC(=O)C1(C#N)CCOCC1`, 90.9%. For `COCCn1nc(C(=O)N2CCN(C)CC2C)ccc1=O` (centres undefined) the value was -13.53%; for `Cc1nnc(N2CCC(CS(N)(=O)=O)CC2)c(C#N)c1C`, -8.566%; for `CCOc1ccc(C(=O)N2CCCCC2Cn2nc(C)cc2C)cn1` (centres undefined), 118.2%. To `CN(C)c1ncnc2c1CCN(c1cc(C(F)(F)F)ncn1)CC2` belongs -1.194%; to `O=c1[nH]nc2nc(N3CCOCC3)ccn12`, 3.869%; to `O=C(CC1CC1)N1CCC2(CC1)CN(Cc1cccnc1)C(=O)CO2.O=C(O)C(F)(F)F`, 85.91%.

For `CC(C)(C)C(=O)N1CC[C@H]2NC(=O)N(c3ccc(F)cc3)C(=O)[C@H]21`, the “Percent Effect” value amounted to -4.362%. For `COc1cccnc1NC(=O)c1ccc(COCC(F)(F)F)cc1` the value was 77.14%.

As for `Cc1c(NC(=O)NCC(C)N2CCOCC2)cccc1OC(F)F` (centres undefined), the “Percent Effect” value is recorded as -9.929%. For `CC(C)n1cc(CN2CCCN(C(=O)CC3CCCO3)CC2)cn1` (centres undefined) the value was 115.9%; for `N[C@@H]1c2ccccc2C2(CCN(C(=O)c3ccc(=O)[nH]c3)CC2)[C@H]1O`, 2.656%. On to `CC(NC(=O)NCc1ccoc1)c1ccc2c(c1)CC(=O)N2` (centres undefined), for which the “Percent Effect” value is listed as 110.9%.

As to `Cn1c(CNc2c(F)cccc2-n2cccn2)cc(=O)n(C)c1=O`, the “Percent Effect” value was -1.066%. With `CC(O)Cc1cn(CC2CCN(c3nccc4occc34)CC2)nn1` (centres undefined), the “Percent Effect” value is 2.668%. In the case of `Cc1nnc(CN(C)CC2CCCN2c2cccnn2)o1` (centres undefined), the “Percent Effect” value was -3.082%. For `CCc1n[nH]c(C2CN(C(=O)c3ccsc3)CCO2)n1` (centres undefined) the value was -7.314%; for `CC(=O)N(Cc1noc(C)n1)C1CCN(Cc2cccc(C#N)c2)C1` (centres undefined), 124.3%.

Take `COc1cc(NCC(c2ccccn2)N2CCOCC2)ncn1` (centres undefined): the “Percent Effect” value is -14.18%. To `NC(=O)C1(c2cnccn2)CCCN1Cc1ccc(F)c(F)c1` (centres undefined) belongs 80.27%. For `Cc1nn(-c2ccccn2)c(C)c1[C@@H]1C=C[C@@H](NC(=O)CCC(=O)O)C1` the value was -2.847%.

In the case of `Cc1ccccc1OC1CCN(CC(=O)Nc2c(C)nn(C)c2C)CC1`, the “Percent Effect” value is 133%. To `CCCS(=O)(=O)N1CCC2(CCC(=O)N(CCc3ccncc3)C2)CC1` belongs 3.257%; to `CO[C@H]1CNC[C@@H]1NC(=O)c1cc(C)nc2c(C)c(C)ccc12`, -8.867%; to `CC1CC2(CCN(C(=O)c3c[nH]cn3)CC2)c2ccccc21` (centres undefined), 62.95%. To `CCN1CCN(C(=O)c2csnn2)c2ccccc21` belongs 3.89%; to `CC(C)N1CCN(S(=O)(=O)c2ncn(C)c2Cl)CC1`, 22.53%. For `CC1CN(C(=O)c2ccc(C(N)=O)cc2)c2ccc(F)cc2O1` (centres undefined) the value was -13.6%; for `CC(=O)N1[C@H](CN(C)C)C[C@@H]2CN(c3ncc(F)cn3)CC[C@@H]21.O=C(O)C(F)(F)F.O=C(O)C(F)(F)F`, -11.57%; for `Cc1occc1C(=O)N1CC[C@@H]2[C@@H](CO[C@H]2CNS(C)(=O)=O)C1`, -7.18%.

In the case of `COCCN1CCC2(CCN(CC3CC3)CC2)C1=O.O=C(O)C(F)(F)F`, the “Percent Effect” value is on record as -9.065%. For `CCCOc1ccc(C(=O)N2C[C@@H](CN3CCCC3)[C@@H](CO)C2)cc1Cl` the value was 0.3871%; for `CCC[C@H]1CN(CCS(C)(=O)=O)C[C@@H]1NC(=O)Cn1cc(C)cn1`, -15.47%. For `CC(C)c1cc(COCCCC(=O)O)no1` the value was 94.89%; for `CCc1nccn1C1CCCN(C(=O)c2ccn(-c3ccccc3)n2)C1` (centres undefined), -25.66%. Turning to `CN1CCN(Cc2cccc(NCc3ncc[nH]3)c2)CC1`, the “Percent Effect” value stood at -6.689%. To `COC(=O)N1CCCC(NC(=O)NCc2ccc(C)nc2)C1` (centres undefined) belongs 12.17%; to `CC(=O)N1CC[C@H]2[C@H](C[C@@H](CN3CCCC3)N2c2nccs2)C1.O=C(O)C(F)(F)F.O=C(O)C(F)(F)F`, 95.98%; to `NCc1cn(-c2ccccc2C(=O)NCc2cccc(Cl)c2)cn1`, -5.254%. To `CC(C(=O)N1CCCN(c2ccccc2C#N)CC1)n1cccn1` (centres undefined) belongs 129.1%; to `COc1c(Br)cccc1CCNC(=O)c1csnn1`, -2.024%; to `CC(C)N(C)CC(=O)NCC(O)c1cc2ccccc2s1` (centres undefined), -11.06%.
